{"source": "PubChem BioAssay (EPA / NIEHS)", "note": "Activity calls are given as the source filed them. Rule for the calls: active = hit-call score of the fitted dose curve at least 0.9, where 1 is the maximum; inactive = score below 0.9.", "data": [{"assay": "ATG_PBREM_CIS: Attagene CIS-FACTORIAL HepG2 Assay for human Phenobarbital-responsive Enhancer Module (PBREM) (AID 2282955)", "settings": "HepG2 PBREM cis-reporter, Attagene multiplexed transcription; actives raise or lower the signal", "how_it_was_run": "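Fluorescence of labelled reporter cDNA fragments, resolved by capillary electrophoresis, gives mRNA induction in transfected HepG2 cells treated for 24 h; DMSO serves as negative control and baseline.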", "values": [{"smiles": "CCNc1cccc(C)c1", "outcome": "inactive"}, {"smiles": "COc1cccc2c1C(=O)c1c(O)c3c(c(O)c1C2=O)C[C@@](O)(C(=O)CO)C[C@@H]3O[C@H]1C[C@H](N)[C@H](O)[C@H](C)O1", "outcome": "inactive"}, {"smiles": "CN[C@H]1CC[C@@H](c2ccc(Cl)c(Cl)c2)c2ccc(S(N)(=O)=O)cc21", "outcome": "inactive"}, {"smiles": "O=c1c(O)c(-c2ccc(O)c(O)c2)oc2cc(O)cc(O)c12", "outcome": "inactive"}, {"smiles": "NCC1(Cc2noc(=O)[nH]2)CCCCC1", "outcome": "inactive"}, {"smiles": "Oc1ccc2ccccc2c1N=Nc1ccccc1", "AC50": "5.39 µM (active)"}, {"smiles": "Cc1ccccc1Cl", "outcome": "inactive"}, {"smiles": "C[C@]12C=CC(=O)C=C1CC[C@@H]1[C@@H]2C(=O)C[C@@]2(C)[C@H]1CC[C@]2(O)C(=O)CO", "outcome": "inactive"}, {"smiles": "COc1cc(C=O)ccc1O", "outcome": "inactive"}, {"smiles": "CCCCCCCCCCC", "outcome": "inactive"}, {"smiles": "Cc1cccc(C)c1O", "outcome": "inactive"}, {"smiles": "CCCCC(CC)COC(=O)CC(C(=O)OCC(CC)CCCC)S(=O)(=O)O", "note": "(stereo not given)", "outcome": "inactive"}, {"smiles": "CC(=O)OCCOCCOCCOC(C)=O", "outcome": "inactive"}, {"smiles": "CC1=C(/C=C/C(C)=C/C=C/C(C)=C/CO)C(C)(C)CCC1", "outcome": "inactive"}, {"smiles": "CC(C)(C)c1cc(O)c(C(C)(C)C)cc1O", "AC50": "61.6 µM (active)"}, {"smiles": "CNC(=O)[C@H]1O[C@@H](n2cnc3c(NCc4cc(Cl)ccc4OCc4cc(C)no4)ncnc32)[C@H](O)[C@@H]1N", "outcome": "inactive"}, {"smiles": "COc1cc(S(=O)(=O)O)c(C)cc1N=Nc1c(O)ccc2cc(S(=O)(=O)O)ccc12", "outcome": "inactive"}, {"smiles": "CC(=O)C(C)=CC1C(C)=CCCC1(C)C", "note": "(stereo not given)", "outcome": "inactive"}, {"smiles": "Cc1ccc(C)c(C)c1", "outcome": "inactive"}, {"smiles": "COc1ccc(S(=O)(=O)N2C(=O)[C@@](c3ccccc3OC)(N3C[C@H](O)C[C@H]3C(=O)N(C)C)c3cc(Cl)ccc32)c(OC)c1", "AC50": "17.1 µM (active)"}, {"smiles": "COc1ccc(C)cc1N", "outcome": "inactive"}, {"smiles": "CCCCN(CCCC)CCCC", "outcome": "inactive"}, {"smiles": "CCCCc1ccc2c(n1)[C@@H](c1ccc(OC)cc1C[C@H](C)C(=O)O)[C@H](C(=O)O)[C@H]2c1ccc2c(c1)OCO2", "outcome": "inactive"}, {"smiles": "CCCCCCC(=O)OCC", "outcome": "inactive"}, {"smiles": "COc1cc(/C=C/C(=O)CC(=O)/C=C/c2ccc(O)c(OC)c2)ccc1O", "outcome": "inactive"}, {"smiles": "CCc1c(C(=O)NN2CCCCC2)nn(-c2ccc(Cl)cc2Cl)c1-c1ccc(Br)cc1", "outcome": "inactive"}, {"smiles": "CC(=O)OC/C=C(\\C)CCC=C(C)C", "outcome": "inactive"}, {"smiles": "CCCCCCOCCO", "outcome": "inactive"}, {"smiles": "CCOc1ccc2c(c1)C(C)=CC(C)(C)N2", "outcome": "inactive"}, {"smiles": "CCCCOC(=O)CCCCCCCCC(=O)OCCCC", "outcome": "inactive"}]}]}
